Experimental findings from PubChem BioAssay (NCI) are described below.

Structures are written as SMILES. Compounds without any hit were thinned out: in the full panel of roughly 79,000, 15% have a hit. Unmarked numbers belong to inactive results. Active and inactive are the calls of the source. No stated cut-off is given here; in the data, active means growth inhibition above about 70%; inactive means the rest.

The test can be described thus: NCI Yeast Anticancer Drug Screen. Data for the sgs1 mgt1 strain (AID 161).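 Further: 0% = growth of cultures given vehicle only.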 The following applies: S. cerevisiae sgs1 mgt1 strain, at 50.0 µM, hits give high values. The method, boiled down: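 Test agents were incubated with a DNA-repair-mutant yeast strain. Growth was then read and compared against vehicle-treated controls.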
Consider `COC1OC(=O)c2ccccc21` (stereo not given), for which the growth inhibition was -2.1%. In the case of `CC(C)c1ccc(CN)cc1` it was -29.8%; in that of `Cc1cnc2cccc(C)c2c1Cl`, 10.3%.

For `COC(=O)C1=C(C(=O)OC)P2(C)(C)OC(c3ccccc3)CN2C1(c1ccccc1)c1ccccc1` (stereo not given), the growth inhibition is -2.4%. In the case of `COC(=O)C1C(=C(c2ccccc2)c2ccccc2)C1c1ccccc1` (stereo not given) it was -11.8%; in that of `Nc1ccc(NC(=O)Nc2ccc(N)cc2)cc1`, 16.8%. In the case of `CN(C)c1ccc(/C=N\NC(=S)NN2CCN(NC(=S)N/N=C\c3ccc(N(C)C)cc3)CC2)cc1` it was 5.2%.

With `O=C(NNC(=S)Nc1ccccc1)c1nsc2ccccc12`, the growth inhibition was 35%. With `COC(=O)c1ccc(/C=C2\Oc3ccccc3C2=O)cc1`, the growth inhibition is -39%.

Take `CCOc1ccc(N=Cc2c3ccccc3nc3ccccc23)cc1`: the growth inhibition was -3.25%. Next, `O=C(Nc1ccccc1F)c1c(O)nc2sccn2c1=O`: 38.5%. In the case of `O=C(C=c1sc(=CC(=O)c2ccccc2)s1)c1ccccc1` it was 14.7%; in that of `CC(=O)NC1CC(C)(C)NC(C)(C)C1`, 3.45%.

With `COc1cc2c(c3c1CCC(C)(C)O3)Cc1c(cc(OC)c(OC)c1CCC(C)(C)O)O2`, the growth inhibition was 3.6%. In the case of `CC1(C)C=C(C(=O)ON2C(=O)CCC2=O)C(C)(C)N1O` it was -14.5%; in that of `CC12CCC(CC1C(=O)O)C2` (stereo not given), 24.9%; in that of `O=C(O)/C=C(\CC(=O)O)C(=O)O`, -21.9%.

`CC(=O)Nc1ccc(S(=O)(=O)Nc2cccc3ccccc23)cc1`: the growth inhibition is 18.6%. Next, `CO/C=C1/CCc2c(ccc3cc(OC)ccc23)C1=O`: 10.5%; `CC(C)(C)c1ccccc1OC(=O)Nc1ccc(F)cc1`: 7.4%. Next, `CC1(C)CC(OP(=O)(c2ccccc2)c2ccccc2)CC(C)(C)N1O`: -6.3%; `O=C(NC1(C(=O)Oc2ccc([N+](=O)[O-])cc2)CCCC1)OCc1ccccc1`: 26.1%; `N#CCCSc1nnc(N)s1`: -8.65%. Take `CCCCCC(=O)c1ccc2[nH]c3c(C)cc([N+](=O)[O-])c(C)c3c2c1`: the growth inhibition is -34.6%. For `Cc1ccc(S(=O)(=O)OC2CCCC2OS(=O)(=O)c2ccc(C)cc2)cc1` (stereo not given), the growth inhibition was -8.5%. Next, `CCN(c1ccccc1)c1cc2c(cc1[N+](=O)[O-])no[n+]2[O-]`: 98.3% (active); `Nc1ccc2c(c1)CC1CC(=O)NN=C21` (stereo not given): 9.4%; `Nc1ccc2ccccc2c1Cl`: -11.4%. In the case of `N#CC(C#N)C1c2ccccc2Oc2ccccc21` it was -4.05%.

Take `Nc1nc(N)nc(-c2cc(Br)c(N)c(Br)c2)n1`: the growth inhibition was 0.95%. Next, `Cc1c(C(=O)O)c(-c2ccc([N+](=O)[O-])cc2)c(C=O)n1-c1ccccc1`: 3.3%. With `O=C(O)c1cccc(F)c1C(=O)O`, the growth inhibition was -1.5%.

On to `CCOC(=O)N1Cc2cc3ccccc3nc2C1CC(=O)O` (stereo not given), for which the growth inhibition is -3.6%. Next, `C[N+](C)=c1ccc2nc3ccc(N)cc3sc-2c1`: -43.6%; `CCCCCCCCCC1OC(C)C(C)O1` (stereo not given): 16.3%. For the compound `N#CC(c1ccc(N)cc1)c1ccc(F)cc1` (stereo not given), the growth inhibition was 22.2%. Next, `CN(C)S(=O)(=O)c1cccc([N+](=O)[O-])c1`: 18.1%. Consider `CCOC(=O)C(NC(=O)c1ccccc1)(C(=O)OCC)c1ccccn1`, for which the growth inhibition is 9.65%.

`CN(C)N=Nc1ccc(Cl)cc1C(=O)O`: the growth inhibition was 20.7%. Turning to `Nc1ccc2[nH]c(=O)c(=O)[nH]c2c1`, the growth inhibition is -24.1%.
